{
  "source": "a collection of fitness landscapes (doi:10.1126/science.1257360)",
  "parents": {"B1": {"name": "PhoQ; a variant is named by its letters at X, in order, P23837 (parent)", "chain": "MKKLLRLFFPLSLRVRFLLATAAVVLVLSLAYGMVALIGYSVSFDKTTFRLLRGESNLFYTLAKWENNKLHVELPENIDKQSPTMTLIYDENGQLLWAQRDVPWLMKMIQPDWLKSNGFHEIEADVNDTSLLLSGDHSIQQQLQEVREDDDDAEMTHSVAVNVYPATSRMPKLTIVVVDTIPVELKSSYMVWSWFIYVLSANLLLVIPLLWVAAWWSLRPIEALAKEVRELEEHNRELLNPATTRELTSLVRNLNRLLKSERERYDKYRTTLTDLTHSLKTPLXXLQXXLRSLRSEKMSVSDAEPVMLEQISRISQQIGYYLHRASMRGGTLLSRELHPVAPLLDNLTSALNKVYQRKGVNISLDISPEISFVGEQNDFVEVMGNVLDNACKYCLEFVEISARQTDEHLYIVVEDDGPGIPLSKREVIFDRGQRVDTLRPGQGVGLAVAREITEQYEGKIVAGESMLGGARMEVIFGRQHSAPKDE"}},
  "note": "Over roughly 140,000 sequences, “enrichment ratio after two sorts for PhoP signalling” has its median near 0; the highest 2% begin near 11. What follows is part of a selection rich in the highest values, with near analogues and random picks from the rest.",
  "data": [
    {"variants_of": "B1", "assay": "enrichment ratio after two sorts for PhoP signalling (ratio (wild type AVST 3.29)); higher = more functional", "conditions": "with PhoP (E. coli)", "values": [
      {"variant": "GWEH", "enrichment ratio": "≤ 0.25"},
      {"variant": "NLWG", "enrichment ratio": "≤ 0.25"},
      {"variant": "DHDD", "enrichment ratio": "≤ 0.25"},
      {"variant": "KRSK", "enrichment ratio": "≤ 0.25"},
      {"variant": "APEA", "enrichment ratio": "≤ 0.25"},
      {"variant": "HQMW", "enrichment ratio": "≤ 0.25"},
      {"variant": "SIWV", "enrichment ratio": "≤ 0.25"},
      {"variant": "SIMV", "enrichment ratio": 13.6},
      {"variant": "SAMV", "enrichment ratio": 14.1},
      {"variant": "SAFA", "enrichment ratio": "≤ 0.25"},
      {"variant": "KAMA", "enrichment ratio": "≤ 0.25"},
      {"variant": "KYMV", "enrichment ratio": "≤ 0.25"},
      {"variant": "SPMV", "enrichment ratio": "≤ 0.25"},
      {"variant": "SAPV", "enrichment ratio": 5.29},
      {"variant": "SWMV", "enrichment ratio": "≤ 0.25"},
      {"variant": "STMV", "enrichment ratio": 12.8},
      {"variant": "SAQV", "enrichment ratio": 0.569},
      {"variant": "SAMA", "enrichment ratio": 12.3},
      {"variant": "ILLG", "enrichment ratio": "≤ 0.25"},
      {"variant": "KTTK", "enrichment ratio": "≤ 0.25"},
      {"variant": "TRRW", "enrichment ratio": "≤ 0.25"},
      {"variant": "QYNE", "enrichment ratio": "≤ 0.25"},
      {"variant": "MVYP", "enrichment ratio": "≤ 0.25"},
      {"variant": "NQPT", "enrichment ratio": "≤ 0.25"},
      {"variant": "QHTM", "enrichment ratio": "≤ 0.25"},
      {"variant": "YDVW", "enrichment ratio": "≤ 0.25"},
      {"variant": "KTCA", "enrichment ratio": "≤ 0.25"},
      {"variant": "PMGE", "enrichment ratio": "≤ 0.25"},
      {"variant": "SQMV", "enrichment ratio": 22.1},
      {"variant": "SQMW", "enrichment ratio": "≤ 0.25"},
      {"variant": "KQMV", "enrichment ratio": "≤ 0.25"},
      {"variant": "YHTC", "enrichment ratio": "≤ 0.25"},
      {"variant": "AIWH", "enrichment ratio": "≤ 0.25"},
      {"variant": "ADCC", "enrichment ratio": 4.94},
      {"variant": "AIIH", "enrichment ratio": 2.68},
      {"variant": "AEIH", "enrichment ratio": 60.7},
      {"variant": "AEFH", "enrichment ratio": 1.2},
      {"variant": "AECH", "enrichment ratio": 16.5},
      {"variant": "AECF", "enrichment ratio": 2.16},
      {"variant": "AHIH", "enrichment ratio": "≤ 0.25"},
      {"variant": "AWCH", "enrichment ratio": "≤ 0.25"},
      {"variant": "AEWH", "enrichment ratio": 22.3},
      {"variant": "AECC", "enrichment ratio": 16.3},
      {"variant": "AEWS", "enrichment ratio": 8.72},
      {"variant": "MYMC", "enrichment ratio": "≤ 0.25"},
      {"variant": "KQLY", "enrichment ratio": "≤ 0.25"},
      {"variant": "MMRL", "enrichment ratio": "≤ 0.25"},
      {"variant": "RHKQ", "enrichment ratio": "≤ 0.25"},
      {"variant": "HNLQ", "enrichment ratio": "≤ 0.25"},
      {"variant": "IHWA", "enrichment ratio": "≤ 0.25"},
      {"variant": "AEGP", "enrichment ratio": "≤ 0.25"},
      {"variant": "AEKH", "enrichment ratio": "≤ 0.25"},
      {"variant": "AEQH", "enrichment ratio": "≤ 0.25"},
      {"variant": "AEYH", "enrichment ratio": "≤ 0.25"},
      {"variant": "AEGH", "enrichment ratio": 12.9},
      {"variant": "AEMH", "enrichment ratio": 36.8},
      {"variant": "EVPD", "enrichment ratio": "≤ 0.25"},
      {"variant": "EPIP", "enrichment ratio": "≤ 0.25"},
      {"variant": "GGEV", "enrichment ratio": "≤ 0.25"},
      {"variant": "NGMG", "enrichment ratio": "≤ 0.25"},
      {"variant": "TGEV", "enrichment ratio": 26.6},
      {"variant": "DEEV", "enrichment ratio": "≤ 0.25"},
      {"variant": "YYMV", "enrichment ratio": "≤ 0.25"},
      {"variant": "TGMG", "enrichment ratio": 17.2},
      {"variant": "TGMS", "enrichment ratio": 12.8},
      {"variant": "GGMS", "enrichment ratio": 1.56},
      {"variant": "NGMS", "enrichment ratio": "≤ 0.25"},
      {"variant": "QPMV", "enrichment ratio": "≤ 0.25"},
      {"variant": "YTMV", "enrichment ratio": 12.2},
      {"variant": "PGMG", "enrichment ratio": "≤ 0.25"},
      {"variant": "PEIA", "enrichment ratio": "≤ 0.25"},
      {"variant": "HVSH", "enrichment ratio": "≤ 0.25"},
      {"variant": "FEHR", "enrichment ratio": "≤ 0.25"},
      {"variant": "ENVM", "enrichment ratio": "≤ 0.25"},
      {"variant": "LMNE", "enrichment ratio": "≤ 0.25"},
      {"variant": "WNVD", "enrichment ratio": "≤ 0.25"},
      {"variant": "RCTL", "enrichment ratio": "≤ 0.25"},
      {"variant": "NGIV", "enrichment ratio": "≤ 0.25"},
      {"variant": "NGMV", "enrichment ratio": 14},
      {"variant": "ICMW", "enrichment ratio": "≤ 0.25"},
      {"variant": "ICIV", "enrichment ratio": "≤ 0.25"},
      {"variant": "TGMV", "enrichment ratio": 12.7},
      {"variant": "NGMD", "enrichment ratio": "≤ 0.25"},
      {"variant": "RGMV", "enrichment ratio": "≤ 0.25"},
      {"variant": "ICMV", "enrichment ratio": 13.2},
      {"variant": "GGMV", "enrichment ratio": 5},
      {"variant": "DFEW", "enrichment ratio": "≤ 0.25"},
      {"variant": "DSVD", "enrichment ratio": "≤ 0.25"},
      {"variant": "KHWM", "enrichment ratio": "≤ 0.25"},
      {"variant": "VFFE", "enrichment ratio": "≤ 0.25"},
      {"variant": "QDVC", "enrichment ratio": "≤ 0.25"},
      {"variant": "AYPL", "enrichment ratio": "≤ 0.25"},
      {"variant": "CSYH", "enrichment ratio": "≤ 0.25"},
      {"variant": "FHNW", "enrichment ratio": "≤ 0.25"},
      {"variant": "IIGT", "enrichment ratio": "≤ 0.25"},
      {"variant": "SECL", "enrichment ratio": 18.7},
      {"variant": "NECL", "enrichment ratio": "≤ 0.25"},
      {"variant": "SECP", "enrichment ratio": "≤ 0.25"}
    ]}
  ]
}
